According to PubChem BioAssay AID1347137 (National Center for Advancing Translational Sciences (NCATS), 2019):
The other results are listed elsewhere or left out. Inconclusive results are not listed. Calls of active or inactive are those of the source. Calls follow the shape of the dose curve; as a rule, active = well fitted inhibition curve with a large enough effect; inconclusive = small, poorly fitted or top-dose-only effect; inactive = no such curve, though single readings can be large or run the other way.

Assay: qHTS of pediatric cancer cell lines to identify multiple opportunities for drug repurposing: Orthogonal 3D viability screen for Daoy cells
Details: Daoy 3D spheroid viability, PI/Hoechst imaging, 72 h; series mostly up to 30.7 µM; activity change, negative = viability loss: at the top concentration
From the text: Drug repurposing or repositioning has been offered as a strategy for drug development in oncology programs. This approach has special potential for childhood cancers and other rare or orphan diseases, where the expected return on new drug development has been a disincentive to pharmaceuticals. […] In this project we exploit the poly-pharmacology of drugs to discover new indications via phenotypic screening of a panel of 19 well-characterized cell lines derived from solid tumors seen in children and adolescents. The goal is to identify approved drugs with previously unrecognized anticancer properties that has the potential to reveal new mechanisms and biological processes involved in carcinogenesis or drug resistance. We employed a titration-based paradigm (quantitative high-throughput screening or qHTS), where all compounds were tested at multiple concentrations for their effect on cell viability. Concentration-response curves (CRCs) were derived directly from the primary screen, and both potency and efficacy values were used to identify compounds with robust bioactivity profiles. […] These two assays will be use to validate active compounds and assess the correlation of compound's potency in 2D vs 3D cultures on selected cell lines. Assay Submitter: Nathalia J. Martinez, National Center for Advancing Translational Sciences, National Institutes of Health, Rockville, MD, USA; email: natalia.martinez@nih.gov Shen, M et al. Quantitative high-throughput phenotypic screening of pediatric cancer cell lines identifies multiple opportunities for drug repurposing. Oncotarget 2017 Dec 19;9(4):4758-4772. PMID 29435139.
The cells were obtained from University of North Carolina (UNC), Pediatric Preclinical Testing Program (PPT), and Coriell Institute (CI). qHTS viability in 3D culture: Cells were assayed in phenol red-free growth media at a density of 1,000 cells/well, with the exception of Daoy, and SH-N-SH which were assayed at 1,500 cells/ well. Thirty muL of cells were dispensed into 384-well, ULA, round bottom plates (Corning) using a Multidrop dispenser. […] Spheroid viability was first determined by high-content imaging using Hoechst 33342 and Propidium Iodide (PI, ThermoFisher Scientific), followed by addition of CellTiter-Glo 3D (Promega). […] Plates were incubated for 30 min at RT on a VWR microplate shaker (300 rpm) and analyzed for luminescence intensity using a ViewLux High-throughput CCD imager equipped with clear filters. […] The data were exported to Excel, and the average fluorescent intensities were used to calculate the ratio of PI over Hoechst, which was used to quantify viability. […]

Structure (SMILES)	activity change, negative = viability loss	Potency
C=C1C(=CC=C2CCC[C@]3(C)[C@@H]([C@H](C)C=C[C@H](C)C(C)C)CC[C@@H]23)C[C@@H](O)C[C@@H]1O	54.7% (inactive)	–
CC[C@H]1CN2CCc3cc(OC)c(OC)cc3[C@@H]2C[C@@H]1C[C@H]1NCCc2cc(OC)c(OC)cc21	–	406 nM (active)
CC(NCc1ccc2c(c1)nc(NC(=O)c1ccc(-c3cn[nH]c3)s1)n2CC(C)(C)O)C(C)(C)C (centres undefined)	–	511 nM (active)
CC1(C)O[C@@H]2C[C@@H]3[C@H]4C[C@@H](F)C5=CC(=O)C=C[C@]5(C)[C@@]4(F)[C@@H](O)C[C@]3(C)[C@]2(C(=O)CO)O1	–	3620 nM (active)
